Measured values: the supplement of paper PMC3334620
The full ranking holds about 33,000 sequences; the median of “E-score (-0.5 to 0.5)” is about -0.054, and the highest 2% start at about 0.39. Many of the other results were omitted from the sample, so the highest values are more common in it than they were.

target: Ylr278c (UniProt Q05854); test: PBM E-score (8-mer binding enrichment) (E-score (-0.5 to 0.5)); higher = stronger / more preferred TF binding; settings: protein concentration: 200 nM; construct: GST-DNA-binding domain
Protocol: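 Universal 'all 10-mer' protein binding microarrays (Agilent AMADID 015681) probed with GST-tagged S. cerevisiae TFs (full-length or DBD) made by in vitro transcription/translation (PURExpress), about 100-200 nM. Bound TF was detected with fluorescent anti-GST. Each ungapped 8-mer (which stands for itself and its reverse complement) is scored by the PBM enrichment score (E-score), a modified Wilcoxon-Mann-Whitney statistic from -0.5 to +0.5, computed with the Universal PBM Analysis Suite. Scale: above 0.35 generally sequence-specific binding.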

UniProt Q05854, sequence (Q05854 whole entry, the tested form may be a part): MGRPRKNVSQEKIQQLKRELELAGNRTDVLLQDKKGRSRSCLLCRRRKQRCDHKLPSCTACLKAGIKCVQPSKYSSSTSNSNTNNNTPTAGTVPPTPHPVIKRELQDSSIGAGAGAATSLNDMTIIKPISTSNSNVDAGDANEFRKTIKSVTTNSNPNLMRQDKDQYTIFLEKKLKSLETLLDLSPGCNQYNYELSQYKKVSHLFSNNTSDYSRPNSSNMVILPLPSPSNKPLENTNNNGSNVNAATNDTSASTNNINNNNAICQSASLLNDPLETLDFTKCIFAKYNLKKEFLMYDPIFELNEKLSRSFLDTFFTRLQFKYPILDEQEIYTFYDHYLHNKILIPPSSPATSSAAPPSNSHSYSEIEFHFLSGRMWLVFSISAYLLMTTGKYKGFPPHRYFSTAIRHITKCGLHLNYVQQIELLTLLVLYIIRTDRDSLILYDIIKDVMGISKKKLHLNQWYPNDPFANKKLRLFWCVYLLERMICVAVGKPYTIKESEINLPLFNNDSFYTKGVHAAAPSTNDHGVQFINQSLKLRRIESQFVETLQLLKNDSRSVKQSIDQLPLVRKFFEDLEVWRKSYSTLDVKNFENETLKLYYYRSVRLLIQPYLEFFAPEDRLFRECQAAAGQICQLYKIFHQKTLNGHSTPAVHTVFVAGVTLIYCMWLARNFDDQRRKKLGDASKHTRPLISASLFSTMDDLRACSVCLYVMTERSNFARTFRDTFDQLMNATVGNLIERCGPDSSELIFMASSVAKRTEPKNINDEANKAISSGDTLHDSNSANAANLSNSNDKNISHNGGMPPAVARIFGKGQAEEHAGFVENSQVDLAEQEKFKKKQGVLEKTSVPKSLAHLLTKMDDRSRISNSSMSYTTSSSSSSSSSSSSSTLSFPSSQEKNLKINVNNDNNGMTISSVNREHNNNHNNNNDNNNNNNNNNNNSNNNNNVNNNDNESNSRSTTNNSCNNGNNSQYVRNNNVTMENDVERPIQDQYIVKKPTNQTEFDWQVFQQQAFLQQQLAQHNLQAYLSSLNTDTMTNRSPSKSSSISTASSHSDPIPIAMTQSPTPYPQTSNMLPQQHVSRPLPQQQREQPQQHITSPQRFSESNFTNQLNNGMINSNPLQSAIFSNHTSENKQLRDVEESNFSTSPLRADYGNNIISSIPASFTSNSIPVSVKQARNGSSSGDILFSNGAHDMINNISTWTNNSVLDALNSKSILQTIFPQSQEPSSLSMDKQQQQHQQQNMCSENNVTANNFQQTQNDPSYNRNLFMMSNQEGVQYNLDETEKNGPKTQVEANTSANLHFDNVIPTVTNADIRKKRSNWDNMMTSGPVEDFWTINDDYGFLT

Row | Sequence | PBM E-score
1 | CATCGGAC | 0.424
2 | AATCCCGA | 0.42
3 | ACTAACGC | 0.0051
4 | CCTCCGCG | 0.416
5 | CAGACTGG | -0.271
6 | GATTCGGA | 0.363
7 | CGGACAAG | 0.383
8 | CGATTCCC | 0.226
9 | AAAATGGT | 0.184
10 | GCGGACAA | 0.398
11 | CAGGAGGA | -0.219
12 | CGGAGCCG | 0.427
13 | TCATCGAA | -0.174
14 | AGCTACCC | -0.243
15 | AAGGGAAT | -0.149
16 | CCTCCTGC | -0.182
17 | GATTATGA | -0.0204
18 | TAAAGAAA | 0.0382
19 | AGGGCGGA | 0.385
20 | GCTCTGGA | -0.1
21 | ACTCCAGG | 0.00347
22 | CAGCTCCA | -0.152
23 | GAGTCGGA | 0.387

Row | Sequence | PBM E-score
24 | CCCGGCAA | 0.303
25 | ACACTCCC | 0.00682
26 | AGTCCAAG | -0.236
27 | ACCAAGAT | -0.0275
28 | GGGGCGGA | 0.412
29 | CAACTCCG | 0.486
30 | ACGACCCC | 0.0131
31 | ACTGGACA | -0.189
32 | GGCCCGCA | 0.188
33 | CTCCGGTA | 0.47
34 | GCCCCGAA | 0.301
35 | ACCCACAA | 0.00936
36 | ACCACGGA | 0.341
37 | AGGAGTCC | 0.13
38 | GAAATCGC | 0.214
39 | ACAATGGT | -0.255
40 | AATTCCTG | 0.0336
41 | CAGTTCCG | 0.348
42 | GTACCAGA | -0.28
43 | ATCCGATG | 0.323
44 | AGCGGACC | 0.252
45 | ATCCGGGA | 0.332
46 | AAACTGCC | -0.0969

Row | Sequence | PBM E-score
47 | CGGATTTC | 0.448
48 | ACGGCCGG | 0.33
49 | CGTCCAGC | -0.233
50 | ATCGCCGC | 0.295
51 | GCCCGGGA | 0.341
52 | AGACGGAG | 0.392
53 | ACGCCGGC | 0.421
54 | ATCCGAGG | 0.274
55 | TCCAAACA | -0.094
56 | ACCCGGGA | 0.307
57 | GGCTTGCA | -0.118
58 | CCGGCCGC | 0.327
59 | ACTCCATC | 0.275
60 | ACGACAGA | -0.232
61 | CGACCGGA | 0.409
62 | CTTGCAAA | 0.034
63 | ATCCGAGC | 0.266
64 | CCGCTTTC | 0.211
65 | GCCGGAAA | 0.428
66 | AAGGTGGG | -0.161
67 | GAGGTGAA | -0.0886
68 | GCCGCGGC | 0.406
69 | AGACCGGA | 0.335

Row | Sequence | PBM E-score
70 | CGCGGATA | 0.32
71 | CCGGGAAA | 0.354
72 | ACGATTTA | 0.0466
73 | GGGCATTA | -0.0729
74 | CGAAAGAC | 0.133
75 | GCAGAGCC | -0.128
76 | TAAGTATA | -0.0135
77 | TCTCCGCA | 0.407
78 | ACACACTA | -0.13
79 | AACTGGCC | 0.0711
80 | ATATGCTA | -0.0729
81 | TGGAGCAA | -0.111
82 | CGTCCGCC | 0.319
83 | AGGGATTC | -0.0988
84 | CGTTCGCC | 0.145
85 | GACTTTAA | -0.0643
86 | AACTTGTC | 0.0361
87 | TCCGGAGA | 0.483
88 | GCATCGGA | 0.437
89 | AATCCGAC | 0.402
90 | CGGAACTC | 0.409
91 | CGAAGCGC | 0.197
92 | ACGGAAGA | 0.169

Row | Sequence | PBM E-score
93 | GGGACTTA | -0.0692
94 | GTCTACTA | -0.0894
95 | CGTGATGC | 0.073
96 | GCCGGCAC | 0.304
97 | AATCCGTG | 0.26
98 | CGGAAATC | 0.41
99 | AGGACTTC | -0.0413
100 | TAGAGGAA | -0.211
101 | TGCTCTAA | -0.211
102 | ATTCTAGA | -0.171
103 | AATATCCA | 0.0239
104 | AAAAGTCC | 0.371
105 | CCCGGAAA | 0.429
106 | ATAATGCA | -0.276
107 | TGGAACAA | -0.206
108 | ATTTTCCC | 0.063
109 | AATACCTG | -0.107
110 | CATTTTCG | 0.173
111 | ATTGAACG | -0.114
